# Measured values: PubChem BioAssay AID1117353 (Cheminformatics & Chemogenomics Research Group (CCRG), …, 2015)
# Calls of active or inactive are those of the source. Cut-off read from the data, not from the text of the source: active = inhibition above about 50%; inactive = the rest.
# Target: Vascular endothelial growth factor receptor 2 (Homo sapiens) (UniProt P35968)
# Assay: Biochemical primary assay, inhibitors of H. sapiens VEGFR2, LANCE Ultra time-resolved FRET readout, NPC library (AID 1117353)
# Conditions: LANCE Ultra TR-FRET kinase assay; at 20 µM (top of the series)
# Vascular endothelial growth factor receptor 2 (Homo sapiens), sequence (P35968 whole entry, looked up): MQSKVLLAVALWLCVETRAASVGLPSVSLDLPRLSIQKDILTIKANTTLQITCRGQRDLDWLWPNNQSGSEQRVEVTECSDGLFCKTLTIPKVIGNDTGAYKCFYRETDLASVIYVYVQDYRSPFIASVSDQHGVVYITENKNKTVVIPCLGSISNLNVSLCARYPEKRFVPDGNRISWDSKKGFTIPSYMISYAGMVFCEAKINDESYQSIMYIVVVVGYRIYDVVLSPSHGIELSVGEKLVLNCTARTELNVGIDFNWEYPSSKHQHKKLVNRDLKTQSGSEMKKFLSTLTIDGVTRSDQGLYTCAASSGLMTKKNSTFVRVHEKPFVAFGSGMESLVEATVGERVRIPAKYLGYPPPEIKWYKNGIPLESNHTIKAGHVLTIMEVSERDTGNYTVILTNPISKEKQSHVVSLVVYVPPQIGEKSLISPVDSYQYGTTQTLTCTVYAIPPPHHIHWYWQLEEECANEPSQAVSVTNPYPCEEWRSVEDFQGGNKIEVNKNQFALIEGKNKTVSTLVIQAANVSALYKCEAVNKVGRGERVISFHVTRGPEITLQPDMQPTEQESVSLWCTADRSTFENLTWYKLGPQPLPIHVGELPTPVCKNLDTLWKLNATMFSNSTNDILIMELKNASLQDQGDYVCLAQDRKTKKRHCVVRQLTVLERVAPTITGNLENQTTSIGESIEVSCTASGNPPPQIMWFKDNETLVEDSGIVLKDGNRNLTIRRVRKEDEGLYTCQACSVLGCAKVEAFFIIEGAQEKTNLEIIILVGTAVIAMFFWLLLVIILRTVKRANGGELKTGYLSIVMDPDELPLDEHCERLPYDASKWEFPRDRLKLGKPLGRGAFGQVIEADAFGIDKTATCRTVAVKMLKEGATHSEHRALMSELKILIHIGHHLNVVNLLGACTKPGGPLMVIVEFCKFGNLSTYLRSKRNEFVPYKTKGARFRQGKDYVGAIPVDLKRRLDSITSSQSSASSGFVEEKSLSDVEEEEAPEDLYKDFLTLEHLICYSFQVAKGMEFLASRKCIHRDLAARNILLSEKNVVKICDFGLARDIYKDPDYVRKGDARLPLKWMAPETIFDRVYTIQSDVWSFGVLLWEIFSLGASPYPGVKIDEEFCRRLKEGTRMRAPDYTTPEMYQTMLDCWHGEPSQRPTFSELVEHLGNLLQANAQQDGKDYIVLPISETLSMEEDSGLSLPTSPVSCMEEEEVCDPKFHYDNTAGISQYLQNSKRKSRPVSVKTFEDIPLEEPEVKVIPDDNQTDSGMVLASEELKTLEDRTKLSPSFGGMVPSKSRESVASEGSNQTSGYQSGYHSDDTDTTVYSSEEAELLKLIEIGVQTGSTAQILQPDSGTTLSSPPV
row,Structure (SMILES),inhibition
1,C=CC(=O)Nc1cc2c(Nc3ccc(F)c(Cl)c3)ncnc2cc1OCCCN1CCOCC1,98.7% (active)
2,Cc1nc2ccc(CN(C)c3ccc(C(=O)N[C@@H](CCC(=O)O)C(=O)O)s3)cc2c(=O)[nH]1,7.13% (inactive)
3,COC(=O)c1nc(Cl)c(Cl)nc1N,6.09% (inactive)
4,Cc1cc(C2CCCCC2)n(O)c(=O)c1,4.72% (inactive)
5,O=C(Nc1ccc([N+](=O)[O-])cc1Cl)c1cc(Cl)ccc1O,5.08% (inactive)
6,O=c1[nH]c(=O)n([C@H]2C[C@H](O)[C@@H](CO)O2)cc1F,-21.7% (inactive)
7,CCCN(CCC)C(=O)C(CCC(=O)OCCCN1CCN(CCOC(=O)Cc2c(C)n(C(=O)c3ccc(Cl)cc3)c3ccc(OC)cc23)CC1)NC(=O)c1ccccc1 (stereo not drawn),-17.9% (inactive)
8,COc1cc2nc(N3CCN(C(=O)c4ccco4)CC3)nc(N)c2cc1OC,-41.4% (inactive)
9,Oc1c(I)cc(I)c2cccnc12,0.24% (inactive)
10,CC(C)(C)C(=O)OCOP(=O)(COCCn1cnc2c(N)ncnc21)OCOC(=O)C(C)(C)C,-10.9% (inactive)
11,CC(=O)Oc1ccc(C2(c3ccc(OC(C)=O)cc3)Oc3ccccc3NC2=O)cc1,-14.8% (inactive)
12,CC(C)(C)C1CCC(CC2=C(O)c3ccccc3C(=O)C2=O)CC1 (stereo not drawn),-21.1% (inactive)
13,CCCCC1C(=O)N(c2ccccc2)N(c2ccc(O)cc2)C1=O (stereo not drawn),29.1% (inactive)
14,CC[C@@]1(O)C(=O)OCc2c1cc1n(c2=O)Cc2c-1nc1ccccc1c2/C=N/OC(C)(C)C,18.1% (inactive)
15,Oc1c(Cl)cc(Cl)cc1Sc1cc(Cl)cc(Cl)c1O,60.4% (active)
16,CC(C)C[C@H](NC(=O)[C@H](CCc1ccccc1)NC(=O)CN1CCOCC1)C(=O)N[C@@H](Cc1ccccc1)C(=O)N[C@@H](CC(C)C)C(=O)[C@@]1(C)CO1,21.4% (inactive)
17,CCN(CC)CCOc1ccc(/C(=C(\Cl)c2ccccc2)c2ccccc2)cc1,-7.53% (inactive)

row,Structure (SMILES),inhibition
1,COc1ccc2cc1Oc1ccc(cc1)C[C@H]1c3c(cc4c(c3Oc3cc5c(cc3OC)CCN(C)[C@@H]5C2)OCO4)CCN1C,30.3% (inactive)
2,COc1cc2c(c(OC)c1OC)-c1ccc(OC)c(=O)cc1[C@@H](NC(C)=O)CC2,-20.7% (inactive)
3,COc1cc(-c2ccc(=O)[nH]n2)ccc1OC(F)F,-22.3% (inactive)
4,O=C1c2c(O)ccc(O)c2C(=O)c2c(NCCNCCO)ccc(NCCNCCO)c21,-38% (inactive)
5,C[C@@]12C(=O)OC(=O)[C@]1(C)C1CCC2O1,-15.1% (inactive)
6,CC[C@]1(O)C[C@H]2CN(CCc3c([nH]c4ccccc34)[C@@](C(=O)OC)(c3cc4c(cc3OC)N(C=O)[C@H]3[C@@](O)(C(=O)OC)[C@H](OC(C)=O)[C@]5(CC)C=CCN6CC[C@]43[C@@H]65)C2)C1,-11.3% (inactive)
7,CCC1=C[C@@H]2CN(C1)Cc1c([nH]c3ccccc13)[C@@](C(=O)OC)(c1cc3c(cc1OC)N(C)[C@H]1[C@@](O)(C(=O)OC)[C@H](OC(C)=O)[C@]4(CC)C=CCN5CC[C@]31[C@@H]54)C2,-20.3% (inactive)
8,CCCCCCCCCCCCCCCC[n+]1ccccc1,-114% (inactive)
9,CCC(C)n1ncn(-c2ccc(N3CCN(c4ccc(OC[C@H]5CO[C@](Cn6cncn6)(c6ccc(Cl)cc6Cl)O5)cc4)CC3)cc2)c1=O (stereo partly drawn),22.4% (inactive)
10,Oc1c(Cl)cc(Cl)c2cccnc12,-23.4% (inactive)
11,CCCCCCCCCCCCCC[N+](C)(C)C,11.2% (inactive)
12,O=c1[nH]c(=O)n([C@H]2C[C@H](O)[C@@H](CO)O2)cc1C(F)(F)F,-17.7% (inactive)
13,CC[C@]1(O)C[C@@H]2CN(CCc3c([nH]c4ccccc34)[C@@](C(=O)OC)(c3cc4c(cc3OC)N(C)[C@H]3[C@@](O)(C(=O)OC)[C@H](OC(C)=O)[C@]5(CC)C=CCN6CC[C@]43[C@@H]65)C2)C1,-21.1% (inactive)
14,Cc1cc(=O)c2c(O)c3c(O)cc(=O)c4c3c3c(cc(O)c1c23)C(C)(C)C=4O,22.3% (inactive)
15,COC(=O)[C@H]1[C@H]2C[C@@H]3c4[nH]c5cc(OC)ccc5c4CCN3C[C@H]2C[C@@H](OC(=O)/C=C/c2ccc(O)c(OC)c2)[C@@H]1OC,16.4% (inactive)
16,COc1cccc2c1C(=O)c1c(O)c3c(c(O)c1C2=O)C[C@@](O)(C(C)=O)C[C@@H]3O[C@H]1C[C@H](N)[C@H](O)[C@H](C)O1,14% (inactive)
